Screens: PubChem BioAssay, Sanford-Burnham Center for Chemical Genomics
TAG inh: reduces triacylglycerol accumulation in H9c2 cells | Nile Red lipid (TAG) fluorescence; cells loaded with 200 µM oleic acid | inhibition, % at 12.5 µM | actives 0.66% (n = 230,000) | AID 651582;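 active means pattern-corrected inhibition of lipid staining of at least 50% with the nuclear-stain viability signal not falling by more than 50%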
aDG glyco up: increases alpha dystroglycan glycosylation. actives 0.22% (n = 360,000). AID 624168. Pro5-aDG cells, alpha-DG glycosylation AlphaScreen (IIH6); 0% Pro5, 100% B10-LARGE cell signal. activation, % at 10 µM;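 active means activation of at least 8% versus controls, or a plate z-score of at least 8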;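 further: Pro5 are CHO cells carrying HIG-tagged alpha-DG that lacks glycosylation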
NadD inh: blocks S. aureus nicotinate mononucleotide adenylyltransferase; purified NadD enzyme, colorimetric absorbance read-out; inhibition, % at 20 µM; actives 0.78% (n = 360,000); AID 602399; in the data active means inhibition above about 26%
MPTP inh: inhibitors of mitochondrial permeability transition pore. AID 602449. isolated mouse mitochondria, Ca2+ swelling absorbance, 30 min. inhibition, % at 10 µM. actives 1.4% (n = 360,000);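 active means inhibition of 50% or more, scaled per plate between neutral and stimulator controls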
MPTP counter: Rhodamine 123 counter-screen of mitochondrial pore hits | shares compounds with MPTP inh | isolated mitochondria, membrane potential, Rhodamine 123 fluorescence | inhibition, % at 10 µM | actives 78% (n = 5,000) | AID 624504; in the data active means inhibition above about 22%
MPTP swell DR: dose response confirmation of mitochondrial permeability transition pore inhibitors. shares compounds with MPTP inh. isolated mitochondria swelling, absorbance. IC50, µM. actives 58% (n = 780); in the data active means IC50 below about 20 µM
MPTP counter DR: counter-screen for mitochondrial permeability transition pore inhibitors, dose response | shares compounds with MPTP inh | isolated mitochondria counterscreen, fluorescence read-out | IC50, µM | actives 49% (n = 780); in the data active means IC50 below about 80 µM
Of the large screens only hits and unclear results are named; the others gave an inactive call (follow-up assays come after a bar, where shown). A selection: hits, their analogues and other compounds. The true share with any hit is near 2.7%.

CCNc1ccc(S(=O)(=O)N(C)C)cc1NCC(=O)Nc1ccc(F)c(Cl)c1	MPTP inh 58.8 (no result: TAG inh) | MPTP counter 70.5
CC(C)NC(=O)C1(C)CSCC(=O)N1Cc1cccc(C(F)(F)F)c1 (configuration not stated)	none (no result: TAG inh, NadD inh)
Cc1ccc(C(=O)Nc2ccc(Cc3ccncc3)cc2)cc1[N+](=O)[O-]	MPTP inh 99.1 | MPTP counter 64.2
O=C(Nc1ccc(Cl)cc1)NN1CCCCCC1	none
C=C(C)COc1ccc2c(C)c(CC(=O)OC)c(=O)oc2c1C	MPTP inh 75 | MPTP counter 59
Cc1ccc(-c2noc(CCC(=O)NCCCN3CCN(c4cccc(Cl)c4)CC3)n2)cc1	MPTP inh 94 | MPTP counter inactive
c1ccc(CCNc2ccnc3cc4ccccc4cc23)cc1	TAG inh 104, MPTP inh 101 | MPTP counter 106
O=C(NCc1ccco1)c1ccccc1NS(=O)(=O)c1ccc(Cl)s1	MPTP inh 90.5 | MPTP counter 78.9
O=[N+]([O-])/C(Cl)=C(/NCCO)C(Cl)=C(Cl)Cl	none
O=C(Cc1n[nH]c(=O)c2ccccc12)OCC(=O)c1ccc(F)cc1	none
CSCCC(NC(N)=O)C(=O)Nc1ccc(F)c(Cl)c1 (configuration not stated)	MPTP inh 64 | MPTP counter 80
COC(=O)[C@@]1(Cc2ccccc2)[C@H]2C(=O)N(C)C(=O)[C@H]2[C@H]2CN=C(SCc3ccc(Cl)cc3)N21	none
O=C1Nc2ccccc2C(O)(C(=O)NCc2ccco2)N1c1ccc(Cl)cc1 (configuration not stated)	MPTP inh 89.7 | MPTP counter 86.9
COCCOC(=O)C1=C(C)NC(SCC(=O)NC(C)(C)C)=C(C#N)C1c1ccco1 (configuration not stated)	none
O=C(Nn1cnnc1)c1cc(-c2ccccn2)nc2ccccc12	none
COc1ncnc2c1ncn2CCCN(C)Cc1ccco1	none
CCN1CCN(Cc2ccc(NC(=O)c3ccc(C)c(NC(=O)c4ccno4)c3)cc2C(F)(F)F)CC1	none
Fc1ccc2[nH]c3c(N4CCc5ccccc5C4)ncnc3c2c1	MPTP inh 88.8 | MPTP counter 82.9
O=C(Nc1ccccc1C(=O)N1CCCCC1)c1cccs1	none
O=C(Nc1ccc(C(=O)OC[C@@H]2CCCN3CCCC[C@H]23)cc1)c1cccc(Br)c1	MPTP inh 70 (no result: TAG inh) | MPTP counter inactive | MPTP swell DR 14 | MPTP counter DR 47
O=C(NC(c1ccc(Cl)cc1)c1c(O)ccc2ccccc12)c1ccccc1 (configuration not stated)	MPTP inh 80 (no result: TAG inh) | MPTP counter 59
COc1cccc(CNC(=O)[C@@H]2CCCN2C(=O)[C@H]2CCCCN2C(=O)c2cccc3ccccc23)c1	none (no result: TAG inh)
O=C(O)c1ccc(N=NNc2cccc([N+](=O)[O-])c2)cc1	none (no result: TAG inh)
O=C(COC(=O)c1cnc(Cl)c(Cl)c1)NC1CC1	none
N#Cc1ccc(NC(=O)Nc2ccc(Cl)cc2)cc1	MPTP inh 105.0 | MPTP counter 88.9
N#CCc1ccc(NS(=O)(=O)c2ccc(C3CCCCC3)cc2)cc1	MPTP inh 82.0 (no result: TAG inh) | MPTP counter 95.5
O=C(Nc1ccc(O)cc1)c1ccccc1OCc1ccccc1	none
O=C(Nc1cccc(S(=O)(=O)Nc2ccc(Cl)cc2)c1)c1ccc(Cl)nc1	MPTP inh 92 | MPTP counter 80
CCn1c(=O)c2ccccc2n2c(SCC(=O)N3CCCc4ccccc43)nnc12	MPTP inh 54.4 (no result: TAG inh) | MPTP counter inactive | MPTP swell DR inactive | MPTP counter DR inactive
O=C(C(=O)c1cc(Br)ccc1O)c1cc(Br)ccc1O	MPTP inh 94.8 | MPTP counter 97.0
COc1cccc(CNc2cnc3ccccc3c2)c1O	MPTP inh 62.2 (no result: TAG inh) | MPTP counter 61.6
CC[N+]1(C)CCC(O)(/C=C/c2ccccc2)C(C(=O)/C=C/c2ccccc2)C1 (configuration not stated)	none
CC(Sc1nnc(-c2ccco2)n1C)C(=O)N1C(C)CCCC1C (configuration not stated)	none
Cc1ccc(NC(=O)c2ccccc2NS(=O)(=O)c2ccc(Cl)s2)cc1	MPTP inh 68.5 (no result: TAG inh) | MPTP counter 76.2
C=CCn1c(-c2ccc(S(=O)(=O)N3CCOCC3)cc2)csc1=Nc1ccccc1	MPTP inh 57.8 | MPTP counter 100.2
O=C(Nc1ccc([N+](=O)[O-])cc1)Nc1ccc2c(c1)OCCO2	MPTP inh 95 | MPTP counter 90
COc1cc(/C=C(\C#N)c2nc3ccccc3s2)cc([N+](=O)[O-])c1O	none (no result: TAG inh)
Cc1cc(C(=O)N/N=C/c2ccc([N+](=O)[O-])o2)c(C)o1	none
CC(=O)N(C)c1ccc(NC(=O)Nc2ccc(C)cc2)cc1	none
CC(=O)c1c(C)[nH]c(C(=O)OCc2ccc(F)cc2Cl)c1C	MPTP inh 78 | MPTP counter 69
CCCc1cc(C(=O)Cc2ccc(F)cc2)c(O)cc1O	none
OC(c1ccccc1)(c1ccccc1)c1nccn1-c1ccccc1	none
CC(=O)c1ccc(OCc2ccc(C(=O)c3ccccc3)cc2)cc1	MPTP inh 93.8 | MPTP counter 94.2
CC1(C)N=C(N)N=C(N)N1c1ccc(OCC(=O)N2CCOCC2)c(Cl)c1	none
Cc1ccc(Oc2ccc(NC(=O)Cn3ccsc3=N)cc2)cc1	MPTP inh 89 | MPTP counter inactive | MPTP swell DR 6.3 | MPTP counter DR inactive
S=C(Nc1ccc(OCc2ccccc2)cc1)Nc1cccc(Cl)c1Cl	MPTP inh 86 (no result: TAG inh) | MPTP counter 79
O=C(Nc1ccc(F)cc1)Nc1ccccc1NS(=O)(=O)c1cccs1	MPTP inh 81.3 | MPTP counter 86.2
C(=N\n1cnnc1)/c1ccc(OCc2ccccc2)cc1	none (no result: TAG inh)
N=c1c(-c2nc3ccccc3[nH]2)cc(C(=O)c2cccs2)nn1-c1ccccc1	MPTP inh 90.8 | MPTP counter 38.5
Cc1ccc(NC(=O)CCC(=O)Nc2nnc(C3CCCCC3)s2)cc1	none (no result: TAG inh)
CN1C(=O)CSc2ccc(NC(=O)NCCC3=CCCCC3)cc21	MPTP inh 75.4 (no result: TAG inh) | MPTP counter 78.0
O=C(Nc1ccc([N+](=O)[O-])cc1)c1cccc([N+](=O)[O-])c1	none
COc1ccccc1Nc1nc(N)nc(CN2CCN(Cc3ccccc3)CC2)n1	none
CCc1c(-c2ccc(Br)cc2)ncn1Cc1cccc(-c2ccccc2)c1	none (no result: TAG inh, NadD inh)
O=C(Nc1nnc(-c2ccc(Cl)cc2)o1)c1nc2ccccc2s1	MPTP inh 96.8 | MPTP counter inactive | MPTP swell DR 2.62 | MPTP counter DR 12.8
Cc1nn(-c2ccccc2)c(C)c1/C=N/NC(=O)c1cc(-c2cccc3ccccc23)n[nH]1	none (no result: TAG inh)
CC[C@H](C)Cc1cn([C@@H](CCCN=C(N)N)C(=O)NCCCCCCCCCCC(=O)N2CCNCC2)nn1	MPTP inh 86 (no result: TAG inh) | MPTP counter inactive | MPTP swell DR 11 | MPTP counter DR 76
